# Data reported in PubChem BioAssay (NCI).
# “And” between values parts separate entries of the source, which are not always exact repeats. Identical values can stand only once. This is part of a sample that, as a whole, favours compounds with a hit. Of some 83,000 tested, about 20% had one in any assay.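 Note: values are percent growth. 100 is the growth of untreated cells, values between 100 and 0 indicate rising inhibition; between -100 and 0 indicates cell death.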 The source made the active and inactive calls. The calls were made as follows: active = growth percent below 10; inactive = the rest.
# System: HL-60(TB) leukemia
# Assay: NCI-60 one-dose screen, 48 h (100 = growth as untreated, 0 = no growth, -100 = all killed)
# Settings: 10 µM unless noted
row,SMILES,growth
1,C=CCn1c(SCC(=O)Nc2ccc(C(=O)/C=C/c3cc4cc(OC)ccc4nc3Cl)cc2)nnc1-c1ccc(Br)cc1,81.3% (inactive)
2,O=C(N/N=C/c1cc(Cl)ccc1O)C(=O)N/N=C/c1cc(Cl)ccc1O,46.1% (inactive)
3,CC(=O)N(C)c1ccc(Nc2cc(C)[nH]c3ccc4ncnc4c23)cc1,21.3% (inactive)
4,COc1ccc(Nc2ncccc2C(=O)NCc2cn(Cc3cccc(Oc4ccccc4)c3)nn2)cc1,32.1% (inactive)
5,N#CCCN1CCN(CCC#N)C1=S,129% (inactive)
6,Cc1ccc(/C=C2\SC(=S)N(CC(=O)NCCCN3CCOCC3)C2=O)cc1,99.4% (inactive)
7,O=c1c(CNc2ccc(S(=O)(=O)Nc3nccs3)cc2)coc2ccccc12,89.6% (inactive)
8,COc1cc(NCCN=C(N)NC(N)=NC(C)C)c2ncccc2c1,74.8% (inactive)
9,COc1ccc(Cn2c(Br)c3c(c2-c2cc(OC)c(OC)c(OC)c2)CCc2sc(NC(C)=O)nc2-3)cc1,15.2% (inactive)
10,O=C(C=P(c1ccccc1)(c1ccccc1)c1ccccc1)c1ccc(Br)cc1,8.84% (active)
11,CCCCN(CCCC)CCc1c(C)cc(C)c(CCN(CCCC)CCCC)c1O,7.15% (active)
12,CN(C)c1ccc2nc3ccc(N)cc3[n+](-c3ccccc3)c2c1,-5.21% (active) and 4.22% (active)
13,COc1nc(N(C)O)nc(N(C)O)n1,50.4% (inactive)
14,O=C(Nc1cccnc1Nc1ccc(F)cc1)c1cn(Cc2cccc(Oc3ccccc3)c2)nn1,26.3% (inactive)
15,O=C(/C=C/C=C/c1ccc2c(c1)OCO2)N/N=C\c1ccc(O)cc1O,-0.489% (active)
16,C/C(=N\N=C(/C)c1cccc([N+](=O)[O-])c1)c1cccc([N+](=O)[O-])c1,125% (inactive)
17,O=C(Nc1cccc(Cl)c1)Nc1cccc(Cn2c(=O)[nH]c3ccc(Oc4ncccn4)cc3c2=O)c1,45.3% (inactive)
18,N#Cc1ccc(NC(=O)Nc2ccc(Oc3ccc(NC(=O)Nc4ccc(C#N)cc4)cc3)cc2)cc1,-38.5% (active)
19,ClCc1ccc(-c2ccc(Cn3cnc4c(Cl)nc(Cl)nc43)cc2)cc1,-53.7% (active)
20,CCCCN1C(=O)/C(=c2\sc3n(c2=O)C2C(NN=3)N(CC)C(=O)N2CC)c2ccccc21 (stereo not given),-52.2% (active)

row,SMILES,growth
1,N#Cc1cccc(/C=C(/C(=O)c2ccccc2)c2ccccc2)c1,43.7% (inactive)
2,CCOC(=O)C1(Cc2ccccc2)CCN(Cc2cccc(OC)c2O)CC1,-11.6% (active)
3,O=C(/C=C/c1ccccc1)c1ccc(Nc2nc(NCCO)nc(Nc3ccc(Cl)cc3)n2)cc1,101% (inactive)
4,O=C1/C(=C/c2ccc(F)cc2)COc2ccc(O)c(O)c21,-17% (active)
5,Nc1c(C(=O)Nc2cccc(F)c2)sc2nc3c(cc12)C(=O)CCC3,31.2% (inactive)
6,Fc1ccc(N/N=C/c2ccc(-n3cccn3)cc2)cc1,118% (inactive)
7,COc1ccc(-c2nsc3c2NC(=O)CC3c2ccc3c(c2)OCCO3)cc1 (stereo not given),13% (inactive)
8,N#CC1=C(/N=C/c2ccccc2)Oc2c(ccc3ccccc23)C1c1ccccc1 (stereo not given),0.269% (active)
9,CC1=C(C)C[C@]2(C(=O)O[C@H]3CCCC[C@@H]32)[S@](=O)C1,98.1% (inactive)
10,O=C1c2cccc3cccc(c23)C(=O)N1Nc1nc(NC2CCCCC2)nc(N2CCOCC2)n1,101% (inactive)
11,Nc1ncnc2c1ccn2-c1cccc(NC(=O)c2cccc(C(F)(F)F)c2)c1,104% (inactive)
12,COc1ccc(/C=N\NC(=O)CN2CCN(c3cc4c(cc3F)c(=O)c(C(=O)N/N=C/c3ccc(OC)c(OC)c3)cn4C3CC3)CC2)cc1OC,1.29% (active)
13,O=C1NC(=S)NC(=O)C1=Cc1cccc(C=C2C(=O)NC(=S)NC2=O)c1,101% (inactive)
14,O=S(=O)(c1ccccc1)n1cc2c(c1)-c1nc(Nc3ncccn3)sc1CC2,66.2% (inactive)
15,CC(C)OC(=O)N1CCOCC1,116% (inactive)
16,C#COc1cccc(Nc2ncnc3ncc(NC(=O)CCl)cc23)c1,-1.51% [6.25 µM] (active)
17,O=C(Cc1ccc(/C=C/C(=O)c2ncc[nH]2)cc1)Nc1ccc(C(F)(F)F)cc1,-5.94% (active)
18,O=C(CCl)Nc1ccc2c(c1)C(=O)c1ccccc1C2=O,12.7% (inactive)
19,O=C(/C=C/c1cccc(Cl)c1)c1ccccc1,95.3% (inactive) and 82.5% (inactive)
20,COc1ccc(Sc2ccc3[nH]c(=O)nc(N)c3c2)cc1,94.9% (inactive)
